Consider four molecules from PubChem BioAssay.

“And” between values parts separate entries of the source, which are not always exact repeats. Equal values may be shown once. Records with an inconclusive call do not appear. The source made the active and inactive calls. Unless noted, no stated cut-off is given here; in the data, active means inhibition above about 80%; inactive means the rest.

Assay [1] can be described thus: ovarian cancer cell viability with rucaparib, profiling panel, oncology-focused library, rucaparib conditional (AID 1508598;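 active means normalized viability below 100% at a tested concentration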). The settings on record: patient-derived ovarian cancer cells, CellTiter-Glo viability, 144 h, stronger effect = lower value. For orientation: In ATP-based viability assays light output follows the ATP content of the culture.
Assay [2] is described as follows: growth inhibition of DIPG glioma cells, dose response, cell-based, SU-DIPG-XIII, MIPE4.0, CellTiter-Glo, qHTS (AID 1347061; cut-off not given, nearly all actives have AC50 up to about 37 µM;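 further: cells exposed to compound for 48 hours before readout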). The settings on record: SU-DIPG-XIII viability, CellTiter-Glo ATP luminescence.
Assay [3] can be described thus: growth inhibition of DIPG glioma cells, dose response, cell-based, SU-DIPG-IV, MIPE4.0, CellTiter-Glo, qHTS (AID 1347063; cut-off not given, nearly all actives have AC50 up to about 30 µM;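 further: compound exposure lasted 48 hours before the viability readout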). The settings on record: SU-DIPG-IV viability, CellTiter-Glo ATP luminescence.
Assay [4] is described as follows: SU-DIPG-VI glioma cell viability, MIPE4.0 library, CellTiter-Glo luminescence, qHTS (AID 1347066; cut-off not given, nearly all actives have AC50 up to about 30 µM;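 further: cells exposed to compound for 48 hours before readout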). The settings on record: CellTiter-Glo ATP luminescence.
A short description of assay [5]: sensitizers of A549 cells to miR-34 induction, primary screen, imaging, A549 dox-inducible miR-34, nuclei and caspase counts (AID 1347080;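 active means compounds whose cell count with miR-34 switched on is under 0.7 times the count with it off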). The settings on record: A549 miR-34 inducible, Hoechst nuclei count, 48 h.
A short description of assay [6]: modifiers of HSF1 nuclear foci, imaging, Selleck Cancer Library (AID 1347162; in the data active means plate-normalised HSF1 focus index below about 0.46). The settings on record: human cells, at 10 µM; SSMD: measured here: HSF1 foci SSMD mean; cell count: measured here: cell number; plate-normalised HSF1 focus index: stronger effect = lower value.
Assay [7] is described as follows: survival rescue of mitochondrial mutant cells in low glucose, primary screen, MELAS cybrids, Rieske KO mouse fibroblasts, CellTiter-Glo (AID 1508586;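 active means mean z-score across replicates of 1.96 or higher in either the MELAS or the Rieske mutant cell line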;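 further: z relative to plate mean and SD of compound and empty wells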).
A short description of assay [8]: LFS_MB_P medulloblastoma growth inhibition, cell-based, chromothripsis tumors, cisplatin or BGB combos (AID 1671449).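 Further: cells exposed for 96 hours; 0% = vehicle DMSO and 100% = killing by high DMSO.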 The settings on record: LFS_MB_P medulloblastoma cells.
Assay [9] can be described thus: HDN33 neuroblastoma growth inhibition, cell-based, chromothripsis tumors, cisplatin or BGB combos (AID 1671450).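 Further: cells exposed to compound for four days; 0% = vehicle DMSO and 100% = cell killing by high DMSO.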 The settings on record: HDN33 neuroblastoma cells, stronger effect = higher value.
The nature of assay [10]: ICB984 medulloblastoma cell growth inhibition, synergistic combos for chromothripsis tumors, cisplatin or BGB combos (AID 1671451; call rule not given here;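 further: cells exposed for 96 hours before readout; 0% = vehicle DMSO and 100% = killing by high DMSO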). The settings on record: ICB984 medulloblastoma cells, drug combinations, stronger effect = higher value.
Assay [11] in a line: HTB85 osteosarcoma cell growth inhibition, synergistic combos for chromothripsis tumors, BGB or cisplatin IC20 combos (AID 1671453).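 Further: cells exposed for 96 hours before readout; 0% = vehicle DMSO and 100% = high DMSO killing control.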 The settings on record: HTB85 osteosarcoma cells, drug combinations, stronger effect = higher value.
Assay [12] is described as follows: MDA-MB-436 breast carcinoma cell growth inhibition, synergistic combos for chromothripsis tumors, BGB or cisplatin combos (AID 1671458; call rule not given here;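 further: cells exposed for 96 hours; 0% = vehicle DMSO and 100% = killing by high DMSO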). The settings on record: MDA-MB-436 breast carcinoma growth inhibition, drug combinations, stronger effect = higher value.
The nature of assay [13]: growth inhibition of BT084 medulloblastoma cells, cell-based, ICGC_MB145, cisplatin and BGB IC40 combos (AID 1671461).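 Further: cells exposed to drugs for 96 hours; 0% = vehicle DMSO and 100% = high DMSO full killing control.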 The settings on record: drug combinations, stronger effect = higher value.
Assay [14] in a line: growth inhibition of RCMB18 medulloblastoma cells, cell-based, cisplatin and BGB IC40 combos (AID 1671462).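 Further: cells exposed to compound for four days.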 The settings on record: stronger effect = higher value.
The nature of assay [15]: growth inhibition of CRL1545 osteosarcoma cells, cell-based, cisplatin and BGB IC20 combos (AID 1671464).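 Further: cells exposed to compound for 96 hours before readout; 0% = vehicle DMSO and 100% = high DMSO killing control.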 The settings on record: stronger effect = higher value.
Assay [16] in a line: growth inhibition of DIPG glioma cells, dose response, cell-based, JHH-DIPG-1, MIPE4.0, CellTiter-Glo, qHTS (AID 1347062; cut-off not given, nearly all actives have AC50 up to about 27 µM). The settings on record: JHH-DIPG-1 viability, CellTiter-Glo ATP luminescence.
[17] abbreviates: stronger effect = lower value, cell number ratio, induced over uninduced.
Setting [18] is: measured here: relative caspase fold change +Dox/-Dox.
Setting [19] is: measured here: total cells with miR-34 induction, stronger effect = lower value.
The mark [20] stands for this setting: measured here: total cells without miR-34 induction.
The mark [21] stands for this setting: MELAS cybrid survival, CellTiter-Glo 48 h, stronger effect = higher value.
Where [22] appears, read: Rieske KO mouse fibroblast survival, CellTiter-Glo 72 h.
Setting [23] is: measured here: with BGB IC20 combination, at 0.5 µM.
The mark [24] stands for this setting: measured here: with cisplatin IC20 combination, at 0.5 µM.

The viability is a read-out of living cells in per cent, often relative to untreated cells. As for `CCn1c(-c2nonc2N)nc2c(C#CC(C)(C)O)ncc(OC[C@H]3CCCNC3)c21`, the viability was 85.8% (active) in [1] (at 0.313 µM, OCI-P5x cells, with rucaparib 20 µM, 100% = cells with rucaparib alone); 109% (inactive) in assay [1] (at 0.313 µM, OCI-P5x cells, without rucaparib); 114% (inactive) in assay [1] (at 1.25 µM, OCI-C5x cells, with rucaparib 10 µM, 100% = cells with rucaparib alone); 136% (inactive) in assay [1] (at 1.25 µM, OCI-C5x cells, without rucaparib); 72.5% (active) in assay [1] (at 1.25 µM, OCI-P5x cells, with rucaparib 20 µM, 100% = cells with rucaparib alone); 90.8% (active) in assay [1] (at 1.25 µM, OCI-P5x cells, without rucaparib). Besides, the viability is 94.5% (active) in assay [1] (at 5 µM, OCI-C5x cells, with rucaparib 10 µM, 100% = cells with rucaparib alone); 128% (inactive) in assay [1] (at 5 µM, OCI-C5x cells, without rucaparib); 67.2% (active) in assay [1] (at 5 µM, OCI-P5x cells, with rucaparib 20 µM, 100% = cells with rucaparib alone); 68.3% (active) in [1] (at 5 µM, OCI-P5x cells, without rucaparib).
The term inhibition denotes the change of the read-out against control, counted positive when it falls. For `CNCc1ccc(-c2[nH]c3cc(F)cc4c3c2CCNC4=O)cc1`, the molecule was classed as inactive in assay [2], in assay [3] and in assay [4]. The figures for the fold change in assay [5] (setting [17]) and in assay [5] (setting [18]) were 0.956 (inactive) and 1.62, respectively. Moreover, the cell count is 6530 in [5] (setting [19]), 6840 in assay [5] (setting [20]) and 7610 in assay [6]. Moreover, in assay [6], the SSMD stood at 2.12. The plate-normalised HSF1 focus index in assay [6] was 1.13 (inactive). The results for the z-score in assay [7] (setting [21]) and in assay [7] (setting [22]) were -0.49 (inactive) and -0.266, respectively. The inhibition in assay [8] (at 0.5 µM, stronger effect = higher value) is 11.2% (inactive) and -4.36% (inactive); in assay [8] (measured here: combination with BGB IC20, at 0.005 µM), -33.6% and -11.5%; in assay [8] (measured here: combination with BGB IC40, at 0.005 µM) it was -21.8% and 22.8%; in assay [8] (measured here: combination with BGB IC40, at 0.05 µM), -33.3% and -12.4%; in assay [8] (measured here: combination with cisplatin, at 0.5 µM, stronger effect = higher value) it was -17.5% and -5.55%; in assay [8] (measured here: combination with cisplatin, at 5 µM, stronger effect = higher value), -45.3% and -35.9%. For the same molecule, the inhibition is -25.2% and 11.9% in assay [9] (BGB combo, at 5 µM); -14.8% (inactive) and 14.3% (inactive) in [9] (at 0.5 µM); -4.69% and 14.3% in assay [9] (cisplatin combo, at 5 µM); -21.7% and 13.3% in [9] (setting [23]); -14.7% and 11.6% in assay [9] (setting [24]); 9.94% and 30.8% in assay [9] (single agent, at 5 µM). Also, the inhibition in [10] (BGB IC20 combo, at 0.005 µM) is -15.3% and 7.74%; in assay [10] (BGB IC40 combo, at 0.005 µM), -14.9% and -10.3%; in assay [10] (BGB IC40 combo, at 0.05 µM) it was -15.6% and -2.1%; in assay [10] (at 0.5 µM) it was -18% (inactive) and -11.9% (inactive); in assay [10] (cisplatin combo, at 0.05 µM), -19.7% and -5.77%; in assay [10] (cisplatin combo, at 0.5 µM), -11.2% and -6.08%. Moreover, the inhibition was -48.3% and -31.5% in [10] (cisplatin combo, at 5 µM); 4.24% and 12.5% in [10] (measured here: 5 uM single agent, at 5 µM); -0.57% (inactive) and 3.23% (inactive) in assay [11] (at 0.5 µM); -24.5% and -14.6% in assay [11] (measured here: with BGB IC20, at 0.5 µM); -20.2% and -0.361% in assay [11] (measured here: with BGB IC20, at 5 µM); 6.68% and 16.2% in [11] (measured here: with cisplatin IC20, at 0.5 µM). The inhibition in [11] (measured here: with cisplatin IC20, at 5 µM) is -9.57% and 9.16%; in [11] (single agent, at 5 µM) it was -2.29% and 13.1%; in assay [12] (at 0.5 µM), 2.86% (inactive) and 14.9% (inactive); in assay [12] (measured here: BGB combination, at 0.5 µM), -19.1% and 0.063%; in assay [12] (measured here: BGB combination, at 5 µM), -12.9% and -16%; in assay [12] (measured here: cisplatin combination, at 0.5 µM) it was 9.87% and 19.6%. Also, the inhibition in [12] (measured here: cisplatin combination, at 5 µM) was 31.2% and 24.2%; in assay [13] (at 0.5 µM) it was -22% (inactive) and 7.71% (inactive); in assay [13] (cisplatin combination, at 0.5 µM), -60.7% and -23.3%; in [13] (cisplatin combination, at 5 µM), -41.6% and -18%; in assay [13] (measured here: BGB IC40 combination 0.05 uM, at 0.05 µM) it was 24.6% and 0.2%; in assay [13] (single agent, at 5 µM), -4.29% and -11.5%. The inhibition in [14] (at 0.5 µM) is -28.5% (inactive) and -5.9% (inactive); in [14] (cisplatin combo, at 5 µM), -30.1% and -29%; in assay [14] (measured here: BGB IC40 combination, at 0.05 µM) it was -11.1% and 4.25%; in assay [14] (measured here: combination with cisplatin, at 0.5 µM) it was -71.1% and 1.49%; in assay [14] (single agent, at 5 µM) it was -19.5% and -1.31%; in assay [15] (at 0.5 µM) it was 3.62% (inactive) and -10.7% (inactive). In addition, the inhibition in assay [15] (setting [23]) is -15.5% and 1.35%; in [15] (setting [24]), 11.8% and -18.6%; in assay [15] (single agent, at 0.05 µM), 15.8% and 33%; in [15] (single agent, at 5 µM), 1.41% and -6.63%.
Consider `CC(=O)O[C@@]12CO[C@@H]1C[C@H](O)[C@@]1(C)C(=O)[C@H](O)C3=C(C)[C@@H](OC(=O)C(O)[C@@H](NC(=O)OC(C)(C)C)c4ccccc4)C[C@@](O)([C@@H](OC(=O)c4ccccc4)[C@H]21)C3(C)C` (stereo not given in full), for which the outcome in assay [2], in [3] and in [4] was inactive.
Take `O=C1C(CCC(O)c2ccc(F)cc2)C(c2ccc(O)cc2)N1c1ccc(F)cc1` (stereo not given): the outcome in assay [2], in assay [16] and in assay [4] was inactive. The fold change in [5] (setting [17]) was 0.893 (inactive) and 0.906 (inactive); in assay [5] (setting [18]) it was 1.57 and 0.763. For the same molecule, the cell count in assay [5] (setting [19]) was 7660 and 7830; in assay [5] (setting [20]), 8580 and 8640. For the same molecule, the z-score was -0.505 (inactive) in [7] (setting [21]) and -0.0457 in assay [7] (setting [22]).
